PubChem BioAssay AID720606 (Broad Institute, 2013)
Inconclusive results are not listed. The source made the active and inactive calls.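 The calls were made as follows: active = all three timepoint tests show falling viability with half-maximal potency at or below twice the top dose; inconclusive = timepoint tests disagree on the call; inactive = all timepoint tests inactive.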

Test: LOX IMVI melanoma resazurin viability loss, dose response, HRAS target identification, cell-based, Alamar Blue fluorescence, 8/24/48 h, dry powder (AID 720606)

| SMILES | outcome |
| --- | --- |
| Cc1onc(C(=O)N2CCN(C(c3ccncc3)c3ccncc3)CC2)c1[N+](=O)[O-] | inactive |
| CCC(=O)N(c1ccc(OC)c(Cl)c1)C(C(=O)NCCc1ccccc1)c1cccs1 (configuration not stated) | inactive |
